The results in this text go back to PubChem BioAssay (NCATS).

Records with an inconclusive call do not appear. Active and inactive are the calls of the source. The call rests on the fitted dose curve; in most records, active means well fitted inhibition curve with a large enough effect; inconclusive means small, poorly fitted or top-dose-only effect; inactive means flat fitted curve, though single readings scatter.
Potency means the concentration at half of the fitted maximal effect.

The assay deals with 7G8. Briefly: qHTS profiling for inhibitors of Plasmodium falciparum proliferation (AID 504749). Further: nearly all actives have a fitted effect of over 60% in size.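 On activity, negative = inhibition: 0% = DMSO vehicle and full inhibition = artemisinin control.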 Particulars: P. falciparum in erythrocytes, SYBR Green DNA, 72 h; series mostly up to 28.7 µM; activity, negative = inhibition: at the top concentration. The essentials:
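Three-day growth assay of blood-stage parasites in erythrocytes (0.3% parasitemia, 2.5% hematocrit) at 37 C, 5% CO2, quantified by SYBR Green DNA staining after overnight detergent lysis.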
For orientation: In qHTS, concentration-response curves come from the screen itself.
Regarding `C[S+](CC[C@H](N)C(=O)O)C[C@H]1O[C@@H](n2cnc3c(N)ncnc32)[C@H](O)[C@@H]1O` (stereo not given in full), the “activity, negative = inhibition” value is -3.2% (inactive).

Consider `C=CCN1C(=O)C(CC(C)C)NC1=S` (stereo not given), for which the Potency entry is “inactive”. On to `CN1CCN(c2cc3c(nn2)Oc2ccccc2N3C)CC1`, for which the “activity, negative = inhibition” value is -12.9% (inactive).

For `O=C(/C=C/c1ccccc1)NCCO`, the “activity, negative = inhibition” value is -7.65% (inactive). The same measure, in the same setting: then `Cc1[nH]cnc1CN1CCc2c(c3ccccc3n2C)C1=O`, with -17.2% (inactive).

On to `CC(=O)[C@]1(O)Cc2c(O)c3c(c(O)c2[C@@H](O[C@H]2C[C@H](N)[C@H](O)[C@H](C)O2)C1)C(=O)c1c(O)cccc1C3=O`, for which the Potency was 1.12 µM (active). In the case of `Nc1ccc(C(=O)O)c(O)c1`, the “activity, negative = inhibition” value was 2.98% (inactive).

With `O=C(O)Cc1ccc(-c2ccccc2)cc1`, the “activity, negative = inhibition” value is 0.243% [at 12.8 µM] (inactive). For the compound `COc1cc(/C=C/C(=O)N2CCN(CC(=O)N3CCCC3)CC2)cc(OC)c1OC`, the Potency was 10 µM (active). In the case of `O=C(O)[C@H](O)[C@@H](O)[C@H](O)[C@H](O)CO`, the “activity, negative = inhibition” value was -8.57% (inactive). In the case of `O=C(O)/C=C/C(O)c1ccc(Cl)cc1` (stereo not given), the “activity, negative = inhibition” value is -8% (inactive). For the compound `O=C(O)COc1ccc(C(=O)c2cccs2)c(Cl)c1Cl`, the Potency result was “inactive”. In the case of `C=C(Nc1ccc(OCC)cc1)Nc1ccc(OCC)cc1`, the “activity, negative = inhibition” value is -19.7% (inactive).

With `Cc1ccc(O)c(-n2nc3ccccc3n2)c1`, the “activity, negative = inhibition” value was -23.6% (inactive).

For `CN1[C@@H]2CC[C@H]1CC(OC(=O)C(CO)c1ccccc1)C2` (stereo not given in full), the “activity, negative = inhibition” value was -2.1% (inactive). On the same count and under the same terms, then `CCOc1ccc2nc(S(N)(=O)=O)sc2c1`, with -20.1% (inactive). For the compound `O=C(CCN1CCN(CCO)CC1)N1c2ccccc2Sc2ccc(C(F)(F)F)cc21`, the Potency is 7.94 µM (active). Regarding `O=C(Nc1ccc(C(=O)O)c(O)c1)c1ccccc1`, the “activity, negative = inhibition” value was -14.1% (inactive). Consider `COC(=O)C1=C(C)NC(C)=C(C(=O)OCC(C)C)C1c1ccccc1[N+](=O)[O-]` (stereo not given), for which the Potency is 3.16 µM (active). In the case of `Nc1ccc(O)c(C(=O)O)c1`, the “activity, negative = inhibition” value is 3.57% (inactive). For the compound `Clc1ccccc1-c1nc(-c2ccncc2)no1`, the Potency is 10 µM (active).

In the case of `Cc1ccccc1CNc1ncnc2c1ncn2C1OC(CO)C(O)C1O` (stereo not given), the “activity, negative = inhibition” value is -9.95% (inactive).

For `CN(C)c1ccc(C(=C2C=CC(=[N+](C)C)C=C2)c2ccccc2)cc1`, the Potency was 11.2 µM (active). Regarding `CC1(C)C[C@@H]1C(=O)N/C(=C\CCCCSC[C@H](N)C(=O)O)C(=O)O`, the “activity, negative = inhibition” value is -17.3% (inactive). In the case of `CC(C(=O)O)c1ccc2c(c1)[nH]c1ccc(Cl)cc12` (stereo not given), the “activity, negative = inhibition” value was 7.95% (inactive).
